Hits are enriched below; roughly 4% of the tested compounds scored in any of these assays.
TROY NFkB inh: blocks TROY-dependent signaling in reporter cells. Q293 LMP1-TROYcd NF-kB luciferase reporter, 4 h. inhibition, % at 10 µM. actives 0.98% (n = 360,000);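 active = compounds whose plate-normalised and pattern-corrected inhibition of the luciferase reporter signal at the single screening dose is 50% or more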
MITF TRPM1 inh: inhibitors of MITF-driven TRPM1 promoter in melanoma cells; SK-MEL-5 TRPM1 promoter luciferase, 24 h; inhibition, % at 12.5 µM; actives 0.83% (n = 330,000); AID 488899;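 active = mean inhibition across replicates of 60% or more, whatever share of single replicates reaches that level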
EBV LMP1 NFkB: reduces LMP1-driven NF-kappaB luciferase signal. AID 504558. inhibition, % at 12.5 µM. actives 0.69% (n = 350,000). LMP1-induced NF-kappaB luciferase reporter cells, luminescence; in the data active = inhibition above about 41%;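 note: 0% = neutral control wells and 100% = reference inhibitor control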
HIF-2a block: inhibitors of HIF-2a | inhibition, % at 18.8 µM | actives 0.72% (n = 360,000) | 786-0 RCC cells HIF-2a reporter, luciferase luminescence, overnight;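 active = inhibition of the luminescence signal of 40% or more relative to plate controls, in a single-dose primary screen at 18.75 µM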
Peg3 prom inh: inhibitors of Peg3 promoter. HeLa PEG-Prom luciferase reporter, luminescence, overnight. inhibition, % at 20 µM. actives 1.7% (n = 360,000);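 active = inhibition of at least 50% at 20 µM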
TWEAK-Fn14 inh: TWEAK-Fn14 signaling inhibition; TWEAK-stimulated Fn14 reporter cells, luciferase luminescence, 8 h; inhibition, % at 10 µM; actives 2% (n = 360,000); in the data active = inhibition above about 50%
* hit, by the source's call.

CC(=O)Nc1cc(-c2cccc(NS(C)(=O)=O)c2)cn2c(-c3cccc(C(C)=O)c3)cnc12 was read as TROY NFkB inh 5.8, HIF-2a block 13.4, Peg3 prom inh 31.2 and TWEAK-Fn14 inh -22.0.
`O=C(CCCOc1ccccc1)N1CCN(c2ccccn2)CC1` gave TROY NFkB inh 29.6, MITF TRPM1 inh -26.8, EBV LMP1 NFkB -11.8, HIF-2a block -128.7, Peg3 prom inh -142.1 and TWEAK-Fn14 inh 70.5*.
`COc1ccccc1CCNC(=O)c1ccc(Br)s1` gave TROY NFkB inh -16.1, MITF TRPM1 inh -45.3, EBV LMP1 NFkB 6.9, HIF-2a block -134.5, Peg3 prom inh -111.8 and TWEAK-Fn14 inh -1.2.
Cc1cccc(C)c1NC(=O)CNC(=O)C(C)NC(C)c1ccccc1Br (stereo not given) was read as TROY NFkB inh 1.1, MITF TRPM1 inh 4.6, EBV LMP1 NFkB -7.0, HIF-2a block 3.9, Peg3 prom inh 15.8 and TWEAK-Fn14 inh -3.6.
Screening CSc1ccccc1NC(=O)C(C)N(C)CC(=O)N1CCN(Cc2ccccc2)CC1 (stereo not given) returned TROY NFkB inh -2.6, MITF TRPM1 inh 10.8, EBV LMP1 NFkB 72.0*, HIF-2a block -0.2, Peg3 prom inh 12.8 and TWEAK-Fn14 inh -12.6.
`Cc1ccc(OCC(=O)NNc2c3ccccc3nc3ccccc23)cc1` gave TROY NFkB inh 4.7, MITF TRPM1 inh 0.6, EBV LMP1 NFkB 19.1, HIF-2a block -9.8, Peg3 prom inh 82.7* and TWEAK-Fn14 inh 72.4*.
O=C(CN1c2ccccc2Sc2ccccc21)NNC(=O)Nc1cccc(Cl)c1 was read as TROY NFkB inh 52.6*, MITF TRPM1 inh 2.4, EBV LMP1 NFkB 2.4, HIF-2a block 37.4, Peg3 prom inh 51.5* and TWEAK-Fn14 inh 39.8.
For Cc1ccc(-c2nnc(CSc3nc(C(C)C)nc4sc(C)c(C)c34)o2)cc1 the results were MITF TRPM1 inh 8.9, EBV LMP1 NFkB 5.5, HIF-2a block 8.1, Peg3 prom inh 18.9 and TWEAK-Fn14 inh 82.7*.
`COc1cc(NC(=O)c2cc3nc(-c4ccccc4)cc(-c4ccccc4)n3n2)cc(OC)c1OC` gave TROY NFkB inh -8.0, MITF TRPM1 inh 2.5, EBV LMP1 NFkB 1.7, HIF-2a block 17.2, Peg3 prom inh 57.1* and TWEAK-Fn14 inh -0.6.
O=C1N=c2ccccc2=C1c1sc(=S)n(Cc2ccccc2Cl)c1O was read as TROY NFkB inh 20.2, MITF TRPM1 inh 24.3, EBV LMP1 NFkB 1.7, HIF-2a block 17.2, Peg3 prom inh 82.9* and TWEAK-Fn14 inh -20.5.
For CCN(CC)CCNC(=O)c1ccc(NC(=O)c2ccc(Cl)c(S(=O)(=O)N3CCCCCC3)c2)cc1 the results were TROY NFkB inh 26.5, MITF TRPM1 inh 25.4, EBV LMP1 NFkB 8.7, HIF-2a block 30.6, Peg3 prom inh 87.6* and TWEAK-Fn14 inh 2.5.
For COc1ccc(S(=O)(=O)N2CCCCCC2)cc1NC(=O)CN(C)Cc1ccc2c(c1)OCO2 the results were TROY NFkB inh 5.4, MITF TRPM1 inh 19.8, EBV LMP1 NFkB 8.7, HIF-2a block 16.5, Peg3 prom inh 29.7 and TWEAK-Fn14 inh 1.6.
For Cc1ccc(-c2nc(-c3ccncc3)no2)cc1 the results were TROY NFkB inh -26.4, MITF TRPM1 inh -23.1, EBV LMP1 NFkB 2.6, HIF-2a block -284.5, Peg3 prom inh -264.9 and TWEAK-Fn14 inh 39.7.
`O=C(NC(Cc1ccccc1)C(=O)N1CCN(c2ccccc2O)CC1)c1ccccc1` (stereo not given) gave TROY NFkB inh -2.2, MITF TRPM1 inh 4.6, EBV LMP1 NFkB 0.6, HIF-2a block 6.3, Peg3 prom inh 17.1 and TWEAK-Fn14 inh 3.5.
For CC(C)CN(C(=O)COC(=O)c1cc2ccccc2cc1O)c1c(N)n(Cc2ccccc2)c(=O)[nH]c1=O the results were TROY NFkB inh -4.4, MITF TRPM1 inh 4.9, EBV LMP1 NFkB 2.7, HIF-2a block 10.8, Peg3 prom inh -20.2 and TWEAK-Fn14 inh 3.3.
Cc1ccc(NC(=O)COC(=O)CNC(=O)c2ccco2)cc1 was read as TROY NFkB inh 1.1, MITF TRPM1 inh 9.9, EBV LMP1 NFkB 3.4, HIF-2a block 15.8, Peg3 prom inh 12.7 and TWEAK-Fn14 inh -8.3.
CCN(CC(=O)NC(C)(C)C)C(=O)C(c1ccccc1)c1ccccc1 was read as TROY NFkB inh -5.7, MITF TRPM1 inh -9.6, EBV LMP1 NFkB 0.5, HIF-2a block 12.4, Peg3 prom inh -4.9 and TWEAK-Fn14 inh 1.3.
Screening COc1ccc(OCC(=O)Nc2c(C)ccc3nsnc23)cc1 returned TROY NFkB inh 10.3, MITF TRPM1 inh 2.8, EBV LMP1 NFkB -0.1, HIF-2a block 6.0, Peg3 prom inh 0.7 and TWEAK-Fn14 inh 6.1.
Screening COc1ccc(C(=O)Nn2c(SCC(=O)NCc3ccccc3)nc3ccccc3c2=O)cc1 returned TROY NFkB inh 77.7*, MITF TRPM1 inh -7.7, EBV LMP1 NFkB 24.2, HIF-2a block -1.7, Peg3 prom inh -14.2 and TWEAK-Fn14 inh 85.1*.
For CCOc1ccc(CNc2ccc(N3CCN(Cc4ccccc4)CC3)cc2)cc1 the results were TROY NFkB inh 11.8, MITF TRPM1 inh 4.3, EBV LMP1 NFkB 4.3, HIF-2a block 15.3, Peg3 prom inh 30.0 and TWEAK-Fn14 inh 24.1.
CC1CCCC(NC(=O)COC(=O)c2c[nH]c(=O)[nH]c2=O)C1C (stereo not given) was read as MITF TRPM1 inh -2.6, EBV LMP1 NFkB 2.4, HIF-2a block 13.1, Peg3 prom inh 3.0 and TWEAK-Fn14 inh 54.8*.
`CC1(C(=O)Nc2ccc(Cl)c(C(F)(F)F)c2)Cc2c(-c3ccc(C(N)=O)cc3)ccnc2O1` (stereo not given) gave TROY NFkB inh 29.2, HIF-2a block 29.3, Peg3 prom inh 29.3 and TWEAK-Fn14 inh -56.4.
`O=C(CCS(=O)(=O)c1ccccc1)N(CCCN1CCOCC1)c1nc2ccc(F)cc2s1` gave TROY NFkB inh 13.1, MITF TRPM1 inh -29.0, EBV LMP1 NFkB -5.4, HIF-2a block -180.0, Peg3 prom inh 94.3* and TWEAK-Fn14 inh 15.9.
`COC(=O)C(NS(=O)(=O)c1ccc(N2CCCC2=O)cc1)c1ccccc1` (stereo not given) gave TROY NFkB inh -0.8, MITF TRPM1 inh 0.9, EBV LMP1 NFkB 66.6*, HIF-2a block 4.4, Peg3 prom inh 2.5 and TWEAK-Fn14 inh -1.9.
Screening C=CC[C@@H](CC(=O)N[C@H](CO)Cc1ccccc1)C(=O)N[C@H](COC(=O)[C@@H](CC=C)Cc1ccc(F)cc1)Cc1c[nH]c2ccccc12 returned TROY NFkB inh 68.5*, MITF TRPM1 inh 34.0, EBV LMP1 NFkB 32.2, HIF-2a block 5.6, Peg3 prom inh 46.1 and TWEAK-Fn14 inh 65.8*.
For CCCCN(C)c1c(C)nc2ccc(C(=O)N(CC)CCN(C)C)cn12 the results were TROY NFkB inh -13.1, HIF-2a block 10.6, Peg3 prom inh -0.8 and TWEAK-Fn14 inh 8.9.
For COc1ccc(CC(=O)Nc2sccc2C#N)cc1S(=O)(=O)N1CCOCC1 the results were TROY NFkB inh -6.8, MITF TRPM1 inh 8.6, EBV LMP1 NFkB 1.1, HIF-2a block 18.8, Peg3 prom inh 10.2 and TWEAK-Fn14 inh -12.2.
Screening CC(C)(C)c1ccccc1NC(=O)Nc1nc(C(N)Cc2ccc(F)cc2)cs1 (stereo not given) returned TROY NFkB inh 5.4, HIF-2a block -5.2, Peg3 prom inh 97.6* and TWEAK-Fn14 inh 3.7.

Assay outcomes deposited in PubChem by several laboratories.
